EPAC2 agonist: activates human EPAC2 exchange factor; hit rate 0.079% among 360,000; EPAC2 activation, biochemical qHTS; response scale: 100% = 6.5 mM cAMP response; Potency, µM (highest dose often 154 µM), without a hit: top-dose activation, actives largely listed as activators; Q8WZA2; AID 720711; also: nearly all actives have a fitted effect of over 50% in size
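Compounds were titrated in qHTS against a Rap1B-BODIPY-GDP (250 nM) complex with EPAC2 (100 nM) and GDP (50 uM). BODIPY-GDP release tracked at 480/540 nm over 30 min at room temperature, normalized to 6.5 mM cAMP.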
USP1-UAF1 inh: inhibitors of human USP1/UAF1 deubiquitinase. O94782. recombinant USP1/UAF1, Ub-Rhodamine cleavage fluorescence. Potency, µM (top dose mostly 57.1 µM), without a hit: at the top dose activity change, negative = inhibition, actives largely listed as inhibitors. hit rate 0.23% among 390,000; also: % is scaled to controls: 0 for no effect and ±100 for the full control effect; nearly all actives have a fitted effect of over 60% in size
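USP1/UAF1 complex (1 nM) preincubated 15 min at room temperature with compound, then Ub-Rho substrate (150 nM final) added. Kinetic fluorescence at 480/540 nm over 6 reads at 60 s intervals; 50 mM HEPES pH 7.8, 0.5 mM EDTA, 0.1 mg/ml BSA, 1 mM TCEP, 0.01% Tween-20.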
EPAC1 antag: EPAC1 (human) antagonism; O95398; EPAC1 GEF assay, Rap1b-BODIPY-GDP exchange fluorescence; Potency, µM (series often up to 115 µM), for inactives: top-dose activity change, negative = inhibition, actives largely listed as inhibitors; hit rate 0.14% among 360,000;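 also: plate controls were vehicle for no effect and positive control for full effect; nearly all actives have a fitted effect of over 50% in size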
EPAC2 antag: EPAC2 (human) antagonism. Q8WZA2. EPAC2 GEF exchange of Rap1B-BODIPY-GDP, fluorescence. Potency, µM (series often up to 114 µM), inactives show at the highest dose activity, negative = inhibition, most hits filed as inhibitors. hit rate 0.18% among 360,000. AID 720708; also: % is scaled to controls: 0 for no effect and ±100 for the full control effect; nearly all actives have a fitted effect of over 45% in size
EPAC1 agonist: EPAC1 (human) agonism. O95398. EPAC1 agonist qHTS, biochemical assay; response scale: 100% = response to 6.5 mM cAMP. Potency, µM (series often up to 154 µM), for the others: at the highest dose activation, actives largely listed as activators. hit rate 0.073% among 360,000. AID 720707; also: nearly all actives have a fitted effect of over 60% in size
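Compounds were pinned as a concentration titration into mixtures of EPAC1 (100 nM), BODIPY-GDP-loaded Rap1B (250 nM) and GDP (50 uM). After 5 min at room temperature, fluorescence was followed for 30 min; activity was scaled to 6.5 mM cAMP.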
* hit, by the source's call; i = inactive; ? = inconclusive; / = no result shown. In the library only some 0.49% were active in any assay of this set; here they are far more common. Calls follow the shape of the dose curve; as a rule, active = well fitted curve in the direction sought with a large enough effect; inconclusive = small, poorly fitted or top-dose-only effect, or another doubt; inactive = no such curve, though single readings can be large; an effect the other way counts as inactive or inconclusive. Potency is read from the fitted curve at half-maximal effect.

SMILES	EPAC2 agonist	USP1-UAF1 inh	EPAC1 antag	EPAC2 antag	EPAC1 agonist
CCN(CC)c1ccc2cc(C=O)c(=O)oc2c1	100µM*	16µM*	73%	18%	100µM*
N#C/C(=C/c1ccc(N2CCCCC2)o1)C(=O)Nc1ccc(Cl)cc1	100µM*	28µM*	1%	5%	100µM*
CC(=O)Oc1ccc2c(c1)Oc1cc(OC(C)=O)ccc1C21OC(=O)c2ccccc21	i	i	?	40µM*	/
N#C/C(=C\c1cn(Cc2ccc(C#N)cc2)c2ccccc12)C(=O)NCc1cccs1	79µM*	-5%	9%	20%	0%
COc1cc(/C=C/[N+](=O)[O-])ccc1OCc1cccc(C(=O)O)c1	18%	-6%	?	22µM*	8%
CC(C)(C)c1cc(-c2csc(Nc3ccccc3)[n+]2Cc2ccc(C(=O)O)cc2)cc(C(C)(C)C)c1O	-10%	?	79µM*	-23%	-1%
Cc1ccc(CN2C(=O)CN(C3CCC(C)CC3)C(=O)C2c2ccc(F)cc2)cc1 (configuration not stated)	/	14%	/	/	/
CC(=O)c1c(C)oc2ccc(N(C(=O)Oc3ccccc3)S(=O)(=O)c3ccc(Cl)cc3)cc12	/	0%	/	/	/
OCCN(CCO)c1nc(N2CCCCC2)c2nc(N(CCO)CCO)nc(N3CCCCC3)c2n1	112µM*	28µM*	190%	185%	100µM*
CCOC(=O)c1ccccc1NC(=O)CSc1ccc(-c2sc(-c3ccccc3)nc2C)nn1	/	-18%	/	/	/
O=C(CSc1oc(-c2ccc(F)cc2)nc1S(=O)(=O)c1ccc(Cl)cc1)c1ccccc1	/	-21%	/	/	/
CCCC(=O)N1CCc2cc(OC)c(OC)cc2C1COc1ccccc1OC (configuration not stated)	6%	-24%	11%	-4%	-4%
Cc1ccc(CNC(=O)c2cccc3c2C(=O)c2ccc(N4CCCCC4)cc2S3(=O)=O)cc1	56µM*	321%	320%	309%	10µM*
Cc1[nH]cnc1CN1CCc2c(c3ccccc3n2C)C1=O	0%	35µM*	-16%	15%	-14%
COc1ccccc1CNC(=O)CCC(=O)N1CC2CCCN2c2ccccc21 (configuration not stated)	/	8%	/	/	/
C=CCN1C=CC(=C/C=C(/C#N)C(=O)OCC)C=C1	28%	28µM*	-2%	3%	24%
CCOC(=O)c1ccc(NC(=O)c2ccc3c(c2)CCN3S(=O)(=O)c2ccc(Cl)cc2)cc1	/	-16%	/	/	/
CCOC(=O)C1=C(CS(=O)(=O)c2c(C)cc(C)cc2C)NC(=O)NC1c1cccc(OC)c1 (configuration not stated)	/	-21%	/	/	/
Cc1nc(S/C(=C/c2ccc(-c3cc(Cl)ccc3C)o2)C(=O)O)n[nH]1	-13%	-11%	2%	?	3%
Oc1ccccc1C=NNC(=S)NN=Cc1ccccc1O	12%	-10%	79µM*	4%	9%
CCCC[C@@H]1C[C@H]1[C@@H](NC(=O)c1cccs1)c1ccc(Cl)cc1	2%	-13%	-17%	?	2%
CCn1c(CNC(=O)C23CC4CC(CC(C4)C2)C3)nnc1SCC(=O)Nc1ccc(C)cc1	/	-16%	/	/	/
O=C1C(=O)c2ccc(-c3ccccc3)cc2-c2ccccc21	25%	5µM*	?	-26%	-2%
O=C(NCc1ccco1)c1ccc2c(c1)N(Cc1ccc(F)cc1)C(=O)c1ccccc1S2=O (configuration not stated)	/	-21%	/	/	/
O=c1[nH]c2ccccc2nc1/C=C(\O)c1cccs1	?	16µM*	16%	26%	100µM*
SMILES	EPAC2 agonist	USP1-UAF1 inh	EPAC1 antag	EPAC2 antag	EPAC1 agonist
NC(=O)c1cc2ccc(O)cc2oc1=NCc1ccccc1	100µM*	?	15%	36%	19%
CCNC(=S)Nc1ccc(N2CCCCC2)cc1	4%	-9%	7%	4%	7%
COc1ccc(CNC(=O)Cn2c(=O)oc3cc(S(=O)(=O)N4CCCCCC4)ccc32)cc1	/	-16%	/	/	/
O=C1c2ccccc2C(O)N1Cc1ccco1 (configuration not stated)	1%	-7%	3%	3%	2%
COc1cc2c(cc1OC)-c1cc3ccc4c(c3c[n+]1CC2)OCO4	?	25µM*	6%	3%	?
CCOC(=O)C1=C(C)N[C@@]2(O)c3ccccc3C(=O)[C@@]12O	4%	-21%	-3%	14%	3%
CN1C2CCC1/C(=C/c1cccn1C)C(=O)/C2=C\c1cccn1C	?	28µM*	49%	49%	?
O=C(O)c1cccc(N2C(=O)c3cc([N+](=O)[O-])cc4cc([N+](=O)[O-])cc(c34)C2=O)c1	7%	-20%	-10%	50µM*	-4%
Cc1cc(Nc2sc(C(=O)c3ccc(F)cc3)c(N)c2C(=O)Nc2ccc(F)cc2)ccc1Cl	/	-13%	/	/	/
c1coc(-c2nnc(-c3ccco3)nn2)c1	9%	25µM*	?	17%	-5%
COc1ccc2oc(C(=O)Nc3ccc(N4CCOCC4)cc3)c(C)c2c1	-2%	-11%	?	10%	63µM*
CC(=O)CCc1oc2ccc(C)cc2c1Cc1ccccc1	8%	-8%	?	?	8%
CC1=C(C(=O)OCc2ccc3c(c2)OCO3)C(c2ccccc2)NC(=O)N1 (configuration not stated)	100µM*	3%	2%	-7%	7%
CCN(CC)c1ccc(/C=C(/C#N)C(=O)NC(C)C)o1	11%	25µM*	12%	-13%	13%
CCc1ccc(NC(=O)CC2C(=O)N(c3cccc(C)c3)C(=O)N2CCC(C)C)cc1 (configuration not stated)	/	-6%	/	/	/
Cc1[nH]n(C(N)=S)c(=O)c1C(c1ccccc1)C(C#N)C#N (configuration not stated)	1%	-19%	13%	17%	-9%
CCN(CC1COc2ccccc2O1)C(=O)CN1C(=O)NC(C)(c2ccccc2)C1=O (configuration not stated)	16%	-12%	14%	-5%	-2%
CC(C)N(C(=O)Nc1ccc2nsnc2c1)C(C)C	?	6.3µM*	?	?	17%
CC(=Nc1ccc(C)cc1)c1sc2ccccc2c1O	?	?	-6%	11%	?
Cc1cccc(N2CCN(S(=O)(=O)c3c(C(=O)N4CCC(C)CC4)c(C)n(C)c3C)CC2)c1C	/	5%	/	/	/
CC1=C(C(=O)OC(C)C)C2(O)C(=O)c3ccccc3C2(O)N1 (configuration not stated)	2%	-9%	-6%	-5%	4%
O=C1C(Cl)=C(NCCN2CCCCC2)C(=O)c2ccccc21	12%	18µM*	-5%	13%	5%
O=C1c2ccccc2-c2onc3ccc(N4CCCC4)c1c23	-124%	14µM*	146%	125%	-152%
CC(C)(C)N1C(=O)Cc2c1nc(N)c1c(N)nc(N3CCCCC3CO)c(C#N)c21 (configuration not stated)	4%	?	56µM*	-8%	-1%
CCOc1ccc(NC(=O)Nc2ccc3nsnc3c2)cc1	4%	-4%	-6%	-6%	8%
CCOc1ccccc1NS(=O)(=O)c1c(-c2ccc(C)cc2)csc1C(=O)OC	/	-28%	/	/	/
